# Screening results (PubChem)
# Compounds with a hit are over-represented: about 6.9% of the library has one in this group of screens.
# KB-3-1 cytotox – kills parental KB-3-1 adenocarcinoma cells; KB-3-1 viability, CellTiter-Glo ATP luminescence, 72 h; Potency, µM (top dose mostly 46.1 µM), usual class: cytotoxic; 400,000 tested, 1.4% active; AID 1347075; also: potency is read from the fitted curve at half-maximal effect; % is scaled to controls: 0 for no effect and ±100 for the full control effect; nearly all actives have a fitted effect of over 60% in size
#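 Screening of KB-3-1 cells (DMEM, 10% FBS, phenol-red free) ran from lowest to highest compound concentration; after 72 h at 37 °C viability was read luminescently and curves fitted.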
# S-ASM inh – human S-ASM enzyme inhibition; P17405; AID 504937; Potency, µM (top dose mostly 57.5 µM), inactives show at the top dose activity change, negative = inhibition, actives largely listed as inhibitors; placental ASM, HMU-PC fluorogenic substrate, 60 min; 340,000 tested, 0.006% active; also: potency is read from the fitted curve at half-maximal effect
# Target sequence (P17405 47-631 limits assumed): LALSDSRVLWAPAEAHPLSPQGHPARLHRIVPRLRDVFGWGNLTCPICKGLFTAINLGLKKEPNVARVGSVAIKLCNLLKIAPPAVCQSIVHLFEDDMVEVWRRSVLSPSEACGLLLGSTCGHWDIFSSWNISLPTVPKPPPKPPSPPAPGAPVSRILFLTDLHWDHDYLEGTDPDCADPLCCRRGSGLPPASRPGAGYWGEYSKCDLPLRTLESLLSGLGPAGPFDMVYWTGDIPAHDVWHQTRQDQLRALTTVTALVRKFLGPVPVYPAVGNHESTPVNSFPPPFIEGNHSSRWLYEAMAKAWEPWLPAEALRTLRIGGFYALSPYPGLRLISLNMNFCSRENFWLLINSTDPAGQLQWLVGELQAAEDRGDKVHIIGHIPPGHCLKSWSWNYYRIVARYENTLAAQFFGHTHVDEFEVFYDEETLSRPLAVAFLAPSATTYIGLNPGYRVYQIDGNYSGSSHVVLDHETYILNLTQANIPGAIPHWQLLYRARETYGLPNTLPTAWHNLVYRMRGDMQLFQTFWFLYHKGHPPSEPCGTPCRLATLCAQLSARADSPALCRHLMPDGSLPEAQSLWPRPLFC
#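 qHTS format. ASM enzyme prepared from human placenta hydrolyses the fluorogenic substrate HMU-PC0 (9 uM final) over 60 min at 37 °C after a 10 min compound preincubation.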
# KB-V1 cytotox – kills drug-selected multidrug resistant KB-V1 cells | KB-V1 MDR cells viability, CellTiter-Glo, 72 h | Potency, µM (series often up to 46.1 µM), usual class: cytotoxic | 400,000 tested, 3.4% active | AID 1347076; also: potency is read from the fitted curve at half-maximal effect; % is scaled to controls: 0 for no effect and ±100 for the full control effect; nearly all actives have a fitted effect of over 60% in size
#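 Luminescent ATP read-out (CellTiter-Glo, 10 min) measures survival of drug-selected KB-V1 MDR cells after 72 h, 37 degrees C compound exposure. Medium: phenol-red-free DMEM, 10% FBS. Values from fitted concentration-response curves.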
# Giardia killer – Giardia lamblia killing. Giardia lamblia trophozoite viability. activity change, % at 7.66 µM, hits read low. 340,000 tested, 0.15% active. AID 540267; in the data active = activity change below about -80%; inconclusive = between about -30% and that limit;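 also: parasites exposed to compound for two days anaerobically before the ATP read; % is scaled to controls: 0 for no effect and ±100 for the full control effect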
#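 Killing of trophozoites was scored by loss of ATP luminescence after a 48 hrs anaerobic exposure to compounds at 37 deg C, using 100 cells per well.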
# SW480 rerep – induces DNA re-replication in SW480 colon adenocarcinoma cells; Potency, µM (titrated, usually from 46.1 µM), inactives show top-dose re-replication activation, most hits filed as activators; 340,000 tested, 1.8% active; SW480 DNA re-replication, Hoechst DNA content imaging, 48 h; also: potency is read from the fitted curve at half-maximal effect; % of control where 0% means no effect; nearly all actives have a fitted effect of over 55% in size
#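 First, 250 cells per well were seeded. Next, compound or vehicle (23 nL) was pinned in, plates sat 48 hr at 37 C. Finally Hoechst was added for 40 min before fluorescence scanning.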
# MCF10A rerep – inducers of DNA re-replication in MCF 10A breast cells; Potency, µM (doses to about 46.1 µM), inactives show at the top dose activity, positive = re-replication, hits mostly activators; 350,000 tested, 2.9% active; MCF 10A DNA re-replication, Hoechst nuclear intensity, 48 h; also: potency is read from the fitted curve at half-maximal effect; % of control where 0% means no effect; nearly all actives have a fitted effect of over 50% in size
# * marks the source's active call; other numbers are inactive results; i = inactive; ? = inconclusive; / = not tested or not shown; [ ] = remark or other dose. Unless noted, calls follow the shape of the dose curve; as a rule, active = well fitted curve in the direction sought with a large enough effect; inconclusive = small, poorly fitted or top-dose-only effect, or another doubt; inactive = no such curve, though single readings can be large; an effect the other way counts as inactive or inconclusive.
SMILES,KB-3-1 cytotox,S-ASM inh,KB-V1 cytotox,Giardia killer,SW480 rerep,MCF10A rerep
CN(C)CCCNc1oc(/C=C/c2cccs2)nc1S(=O)(=O)c1ccccc1,i,i,i,15.0,11.6µM*,?
CCCCCCc1nc2ccccc2c(=O)n1NC(=O)c1c(O)c2c(n(CC(C)C)c1=O)CCCC2,20.6µM*,-17.6%,18.4µM*,-7.4,16.9%,21.8%
NCCN,/,/,/,/,1.4%,4.6%
Cc1ccc2c(c1)CCC2=O,i,/,i,/,/,/
CCCCCCNC(=O)C(C#N)c1nc2ccccc2nc1N1CCCC1 (centres undefined),i,127.6%,i,3.6,?,13µM*
CCOc1ccc2cc(C#N)c(SCC(=O)N3CCC(C)CC3)nc2c1,i,22.3%,2.59µM*,-6.9,0.0%,?
Nc1ccccc1C(=O)NNC(=O)C(=O)/C=C(\O)c1ccccc1,i,6.4%,i,2.8,5.6%[9.22 µM],-0.4%
CC(C)C(=O)N1CCN(c2ccccc2NC(=O)COc2ccc(C3CCCCC3)cc2)CC1,/,-9.1%,/,11.2,?,18.4µM*
N#Cc1ccccc1NC(=O)c1cc2c(=O)n3ccccc3nc2s1,i,/,i,/,/,/
C[C@H](NC(=O)C[C@@H]1CC[C@H]2[C@@H](COC[C@H](O)CN2Cc2ccc(C(F)(F)F)cc2)O1)c1ccccc1,i,/,?,/,/,/
O=C(Nc1nc(-c2cc(Cl)sc2Cl)cs1)c1cccs1,?,-11.0%,?,-19.9,17.8%,8.2µM*
COC(=O)C1=CN(c2cccc(Cl)c2)C=C(C(=O)OC)C1c1cccc(OC)c1,i,i,?,-23.7,?,?
Cc1cc2c(cc1C)CSC(c1ccccc1OC(=O)C(C)(C)C)SC2,i,-5.2%,i,11.8,6.7%,11.6µM*
Cc1ccccc1CN1[C@H]2CCCC[C@@H]2OCCS1(=O)=O,i,/,?,/,/,/
CCOc1ccc2[nH]c3c(N4CCc5ccccc5C4)ncnc3c2c1,?,113.9%,11.6µM*,7.2,?,9.2µM*
Cc1nc2sc(-c3ccccc3)cc2c(=O)[nH]1,?,1.3%,16.4µM*,?,?,25.9µM*
CC(C)C(=O)NCCc1nc(-c2ccccc2Cl)no1,i,9.4%,i,9.8,-21.7%[9.22 µM],-3.5%
COc1cc(S(=O)(=O)Nc2ccccc2N2CCCCC2)ccc1NC(C)=O,i,-5.5%,i,12.9,?,18.4µM*
Cc1ccc(Cn2c(=N)c(C(=O)NC3CCCC3)cc3c(=O)n4ccccc4nc32)cc1,i,167.3%,i,-10.6,1.64µM*,?
CCc1nnc(SCc2nc(-c3ccccc3F)oc2C)c2cc3sccc3n12,i,/,i,/,/,/
CC1=C(C)C(=O)C(N2CCOCC2)=CC1=O,i,-1.8%,i,-4.9,-5.7%,-6.4%
CC(=O)Nc1ccccc1OC1=N[S+](=O)([O-])c2ccccc21,?,/,i,/,/,/
Cc1ccc(S(=O)(=O)c2cc3c(=O)n4ccccc4nc3n(C3CCCC3)c2=N)cc1,i,-2.9%,?,25.7,3.6%,16.8%
CCOc1cccc(C2C=C(c3ccc4c(c3)OCO4)NC(c3ccc(Cl)cc3)N2)c1O (centres undefined),10.3µM*,/,i,-18.6,/,/
O=C1C2C3c4ccccc4C(c4ccccc43)C2C(=O)N1c1nc(-c2ccccc2)cs1 (centres undefined),i,3.1%,i,-2.4,9.1%,12.7%
Cc1ccc(Cl)cc1N1CCN(S(=O)(=O)c2ccc3c(c2)oc(=O)n3C)CC1,i,-4.9%,13µM*,4.9,6.6%,2.0%
